# According to the supplement of paper PMC8728848:
# Shown is part of a subset that was picked to be rich in the strongest signals.
# Assays:
# Assay in all cases: glycan array binding signal (z-score within array); higher = stronger binding
# Conditions in all cases: glycan notation: IUPAC condensed, linker removed; mutation: R349A
# [1] = target: Fuc(a1-2)Gal(b1-4)GlcNAc
# Method in brief: (§1)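 Glycan array data came from 3228 arrays in the Consortium for Functional Glycomics database, and only arrays with an available protein sequence were kept. Glycan names were put into IUPAC-condensed notation, and columns mapping to the same glycan were averaged. The binding signal is a within-array Z-score, averaged across arrays of one protein sequence run at different concentrations or buffers and across linkers. A negative Z-score can be read as non-binding.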
# [2] = target: Fuc(a1-2)Gal(b1-4)GlcNAc(b1-3)Gal(b1-4)GlcNAc
# Method in brief: as §1
# [3] = target: Fuc(a1-2)[GalNAc(b1-3)]Gal
# Method in brief: as §1
# [4] = target: Fuc(a1-3)[Gal(b1-4)]GlcNAc(b1-3)Gal(b1-3)[Fuc(a1-4)]GlcNAc
# Method in brief: as §1
# [5] = target: Gal(b1-3)GalNAc
# Method in brief: as §1
# [6] = target: Gal(b1-3)GalNAc(b1-4)[Neu5Ac(a2-3)]Gal(b1-4)Glc
# Method in brief: as §1
# [7] = target: Gal(b1-3)[Fuc(a1-4)]GlcNAc(b1-3)Gal(b1-4)GlcNAc
# Method in brief: as §1
# [8] = target: Gal(b1-4)GlcNAc(b1-3)[GlcNAc(b1-6)]Gal(b1-4)GlcNAc
# Method in brief: as §1
# [9] = target: Gal3S(b1-4)Glc
# Method in brief: as §1
# [10] = target: Gal3S6S(b1-4)GlcNAc
# Method in brief: as §1
# [11] = target: Gal3S6S(b1-4)GlcNAc6S
# Method in brief: as §1
# [12] = target: Gal6S(b1-4)Glc6S
# Method in brief: as §1
# [13] = target: GlcNAc(b1-2)Man(a1-3)[GlcNAc(b1-2)Man(a1-6)]Man(b1-4)GlcNAc(b1-4)GlcNAc
# Method in brief: as §1
# [14] = target: GlcNAc(b1-3)Gal
# Method in brief: as §1
# [15] = target: GlcNAc(b1-4)GlcNAc(b1-4)GlcNAc
# Method in brief: as §1
# [16] = target: GlcNAc(b1-4)GlcNAc(b1-4)GlcNAc(b1-4)GlcNAc(b1-4)GlcNAc
# Method in brief: as §1
# [17] = target: GlcNAc(b1-4)[GlcNAc(b1-6)]GalNAc
# Method in brief: as §1
# [18] = target: Man(a1-2)Man(a1-2)Man(a1-6)[Man(a1-3)]Man
# Method in brief: as §1
# [19] = target: Man(a1-2)Man(a1-3)Man
# Method in brief: as §1
# [20] = target: Man(a1-2)Man(a1-3)[Man(a1-2)Man(a1-6)]Man(a1-6)[Man(a1-2)Man(a1-2)Man(a1-3)]Man
# Method in brief: as §1
# [21] = target: Man(a1-3)[Man(a1-6)]Man(a1-6)[Man(a1-2)Man(a1-3)]Man(b1-4)GlcNAc(b1-4)GlcNAc
# Method in brief: as §1
# [22] = target: Neu5Ac(a2-3)Gal(b1-4)GlcNAc(b1-2)Man(a1-3)[GlcNAc(b1-2)Man(b1-4)GlcNAc(b1-2)Man(a1-6)]Man(b1-4)GlcNAc(b1-4)GlcNAc
# Method in brief: as §1
# [23] = target: Neu5Ac(a2-3)Gal(b1-4)[Fuc(a1-3)]GlcNAc(b1-3)Gal(b1-4)[Fuc(a1-3)]GlcNAc(b1-3)Gal(b1-4)[Fuc(a1-3)]GlcNAc
# Method in brief: as §1
# [24] = target: Neu5Ac(a2-6)GalNAc
# Method in brief: as §1
# [25] = target: Neu5Ac(a2-8)Neu5Ac(a2-8)Neu5Ac(a2-3)[GalNAc(b1-4)]Gal(b1-4)Glc
# Method in brief: as §1
binder,measurement,setting,value
Surfactant Protein D (Human); Neck + Carbohydrate Recognition Domain (NCRD) (Homo sapiens) (protein) MLLFLLSALVLLTQPLGYLEAEMKTYSHRTMPSACTLVMCSSVESGLPGRDRDGREGPRGEKGDPGLPGAAGQAGMPGQAGPVGPKGDNGSVGEPGPKGDTGPSGPPGPPGVPGPAGREGALGKQGNIGPQGKPGPKGEAGPKGEVGAPGMQGSAGARGLAGPKGERGVPGERGVPGNTGAAGSAGAMGPQGSPGARGPPGLKGDKGIPGDKGAKGESGLPDVASLRQQVEALQGQVQHLQAAFSQYKKVELFPNGQSVGEKIFKTAQFVKPFTEAQLLCTQAGGQLASPRSAAENAALQQLVVAKNEAAFLSMTDSKTEGKFTYPTGESLVYSNWAPGEPNDDGGSEDCVEIFTNGKWNDRACGEKALVVCEF,glycan array binding signal (z-score),[1],-0.584
same,glycan array binding signal (z-score),[2],-0.301
same,glycan array binding signal (z-score),[3],-0.782
same,glycan array binding signal (z-score),[4],-0.667
same,glycan array binding signal (z-score),[5],-0.459
same,glycan array binding signal (z-score),[6],0.216
same,glycan array binding signal (z-score),[7],0.257
same,glycan array binding signal (z-score),[8],-0.419
same,glycan array binding signal (z-score),[9],0.892
same,glycan array binding signal (z-score),[10],2.25
same,glycan array binding signal (z-score),[11],3.32
same,glycan array binding signal (z-score),[12],3.96
same,glycan array binding signal (z-score),[13],-0.653
same,glycan array binding signal (z-score),[14],-0.71
same,glycan array binding signal (z-score),[15],3.19
same,glycan array binding signal (z-score),[16],0.258
same,glycan array binding signal (z-score),[17],-0.577
same,glycan array binding signal (z-score),[18],-0.532
same,glycan array binding signal (z-score),[19],0.578
same,glycan array binding signal (z-score),[20],4.48
same,glycan array binding signal (z-score),[21],7.39
same,glycan array binding signal (z-score),[22],0.008
same,glycan array binding signal (z-score),[23],-0.593
same,glycan array binding signal (z-score),[24],0.373
same,glycan array binding signal (z-score),[25],-0.579
